log2 fold change data for 38 targets are collected here from the supplement of paper PMC10849652.

The full data set covers some 7,900 targets. This sample favours those with a hit. About 0.6% of all pairs of compound and target were hits. Values without a mark were called inactive.

Sequence of UniProt Q15003 (Q15003 whole entry, looked up): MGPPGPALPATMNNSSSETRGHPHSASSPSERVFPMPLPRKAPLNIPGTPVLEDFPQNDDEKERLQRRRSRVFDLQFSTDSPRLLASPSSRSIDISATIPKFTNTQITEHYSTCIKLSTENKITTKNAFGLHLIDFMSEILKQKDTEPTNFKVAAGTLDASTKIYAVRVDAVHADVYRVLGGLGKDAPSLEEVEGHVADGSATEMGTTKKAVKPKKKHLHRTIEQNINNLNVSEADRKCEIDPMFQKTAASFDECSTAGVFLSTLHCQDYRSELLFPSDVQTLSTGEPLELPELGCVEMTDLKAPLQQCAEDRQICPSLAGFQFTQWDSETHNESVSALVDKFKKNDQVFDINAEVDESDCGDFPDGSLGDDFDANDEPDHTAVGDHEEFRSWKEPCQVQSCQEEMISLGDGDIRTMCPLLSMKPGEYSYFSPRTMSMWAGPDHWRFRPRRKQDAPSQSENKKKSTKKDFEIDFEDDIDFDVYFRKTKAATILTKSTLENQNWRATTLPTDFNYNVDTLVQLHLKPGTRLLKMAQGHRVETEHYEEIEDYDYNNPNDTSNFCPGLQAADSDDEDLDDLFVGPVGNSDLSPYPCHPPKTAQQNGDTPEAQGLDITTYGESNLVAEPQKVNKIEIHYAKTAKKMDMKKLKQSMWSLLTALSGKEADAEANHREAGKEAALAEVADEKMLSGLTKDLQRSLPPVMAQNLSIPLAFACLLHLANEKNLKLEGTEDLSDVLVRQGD
Sequence of UniProt P48645 (P48645 whole entry, looked up): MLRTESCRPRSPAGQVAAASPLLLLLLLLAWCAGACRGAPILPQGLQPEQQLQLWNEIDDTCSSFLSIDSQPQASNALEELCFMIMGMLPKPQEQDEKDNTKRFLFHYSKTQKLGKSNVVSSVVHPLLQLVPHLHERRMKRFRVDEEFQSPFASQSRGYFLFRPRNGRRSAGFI
Sequence of UniProt Q96DE0 (Q96DE0 whole entry, looked up): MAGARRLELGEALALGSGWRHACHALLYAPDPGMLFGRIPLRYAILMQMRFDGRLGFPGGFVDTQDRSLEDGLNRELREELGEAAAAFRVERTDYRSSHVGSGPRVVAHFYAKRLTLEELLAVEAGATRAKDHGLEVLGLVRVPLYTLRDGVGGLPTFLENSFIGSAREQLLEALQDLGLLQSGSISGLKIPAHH
Sequence of UniProt Q9H019 (Q9H019 whole entry, looked up): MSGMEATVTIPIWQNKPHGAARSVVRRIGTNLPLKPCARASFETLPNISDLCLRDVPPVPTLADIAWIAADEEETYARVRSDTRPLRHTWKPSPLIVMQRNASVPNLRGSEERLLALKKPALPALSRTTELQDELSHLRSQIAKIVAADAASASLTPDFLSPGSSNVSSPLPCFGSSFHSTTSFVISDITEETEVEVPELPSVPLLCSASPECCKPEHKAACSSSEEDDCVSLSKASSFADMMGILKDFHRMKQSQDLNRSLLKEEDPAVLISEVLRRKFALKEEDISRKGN
Sequence of UniProt P19338 (P19338 whole entry, looked up): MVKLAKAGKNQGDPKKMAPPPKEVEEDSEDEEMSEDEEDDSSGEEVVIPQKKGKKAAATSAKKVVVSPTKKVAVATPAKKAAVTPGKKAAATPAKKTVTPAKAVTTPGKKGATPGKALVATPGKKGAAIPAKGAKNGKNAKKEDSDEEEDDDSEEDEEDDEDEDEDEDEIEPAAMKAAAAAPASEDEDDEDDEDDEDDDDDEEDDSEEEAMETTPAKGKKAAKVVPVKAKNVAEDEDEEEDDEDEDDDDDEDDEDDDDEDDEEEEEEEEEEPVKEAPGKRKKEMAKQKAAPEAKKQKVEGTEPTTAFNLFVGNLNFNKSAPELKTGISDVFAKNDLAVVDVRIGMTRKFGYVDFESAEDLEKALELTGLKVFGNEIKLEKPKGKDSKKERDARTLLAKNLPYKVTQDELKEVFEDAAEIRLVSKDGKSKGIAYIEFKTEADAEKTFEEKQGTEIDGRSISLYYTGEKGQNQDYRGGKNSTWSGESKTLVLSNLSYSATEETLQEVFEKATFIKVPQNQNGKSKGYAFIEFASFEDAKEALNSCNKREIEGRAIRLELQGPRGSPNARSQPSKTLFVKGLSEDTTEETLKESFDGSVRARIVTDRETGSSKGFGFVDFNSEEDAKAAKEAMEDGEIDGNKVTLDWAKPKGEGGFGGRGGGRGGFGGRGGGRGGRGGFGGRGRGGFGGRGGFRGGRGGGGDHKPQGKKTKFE
Sequence of UniProt P84157 (P84157 whole entry, looked up): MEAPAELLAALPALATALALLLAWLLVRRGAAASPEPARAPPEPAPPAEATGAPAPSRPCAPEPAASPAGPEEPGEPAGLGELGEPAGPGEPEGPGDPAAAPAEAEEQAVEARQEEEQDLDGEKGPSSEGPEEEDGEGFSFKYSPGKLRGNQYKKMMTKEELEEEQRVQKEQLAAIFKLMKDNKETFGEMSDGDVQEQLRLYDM
Sequence of UniProt Q92692 (Q92692 whole entry, looked up): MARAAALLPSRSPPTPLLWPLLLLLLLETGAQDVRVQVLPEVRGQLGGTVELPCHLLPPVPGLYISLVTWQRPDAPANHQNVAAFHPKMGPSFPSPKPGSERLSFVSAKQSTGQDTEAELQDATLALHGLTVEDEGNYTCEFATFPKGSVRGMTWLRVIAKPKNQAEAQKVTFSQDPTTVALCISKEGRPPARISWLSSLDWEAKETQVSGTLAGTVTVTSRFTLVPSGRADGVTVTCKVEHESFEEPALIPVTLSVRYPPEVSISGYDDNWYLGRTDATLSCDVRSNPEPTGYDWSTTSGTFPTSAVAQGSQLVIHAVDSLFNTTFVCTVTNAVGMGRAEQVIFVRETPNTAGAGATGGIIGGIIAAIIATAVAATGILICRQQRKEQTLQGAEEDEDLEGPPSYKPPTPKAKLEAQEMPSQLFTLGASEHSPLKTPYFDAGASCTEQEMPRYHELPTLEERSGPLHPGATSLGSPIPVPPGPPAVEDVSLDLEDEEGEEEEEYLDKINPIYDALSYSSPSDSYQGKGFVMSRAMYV
Sequence of MTHFD1, A0A384N5Y3 (A0A384N5Y3 whole entry, looked up): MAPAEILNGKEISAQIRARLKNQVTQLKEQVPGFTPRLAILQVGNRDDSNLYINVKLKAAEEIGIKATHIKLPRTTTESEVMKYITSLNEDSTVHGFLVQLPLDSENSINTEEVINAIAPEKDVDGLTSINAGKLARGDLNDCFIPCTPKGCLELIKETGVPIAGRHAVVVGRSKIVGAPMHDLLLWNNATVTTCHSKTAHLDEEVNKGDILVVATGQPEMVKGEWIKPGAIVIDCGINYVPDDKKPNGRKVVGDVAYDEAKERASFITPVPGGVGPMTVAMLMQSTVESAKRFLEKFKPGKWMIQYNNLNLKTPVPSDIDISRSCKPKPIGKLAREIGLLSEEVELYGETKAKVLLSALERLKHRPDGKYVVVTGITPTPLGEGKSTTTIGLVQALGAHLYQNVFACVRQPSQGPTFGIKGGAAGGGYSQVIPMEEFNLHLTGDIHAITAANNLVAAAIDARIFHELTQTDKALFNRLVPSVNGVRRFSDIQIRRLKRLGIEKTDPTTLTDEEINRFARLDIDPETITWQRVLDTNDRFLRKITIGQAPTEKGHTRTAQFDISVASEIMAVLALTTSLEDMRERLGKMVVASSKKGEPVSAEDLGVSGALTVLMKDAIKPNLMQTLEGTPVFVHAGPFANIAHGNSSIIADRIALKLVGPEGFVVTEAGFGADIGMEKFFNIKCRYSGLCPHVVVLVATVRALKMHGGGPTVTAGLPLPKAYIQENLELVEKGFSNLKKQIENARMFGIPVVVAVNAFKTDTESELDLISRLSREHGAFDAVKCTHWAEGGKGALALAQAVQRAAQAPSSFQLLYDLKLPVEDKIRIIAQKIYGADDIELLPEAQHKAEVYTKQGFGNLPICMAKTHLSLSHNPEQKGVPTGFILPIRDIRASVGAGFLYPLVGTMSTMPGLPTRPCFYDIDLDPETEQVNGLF
Sequence of UniProt Q12986 (Q12986 whole entry, looked up): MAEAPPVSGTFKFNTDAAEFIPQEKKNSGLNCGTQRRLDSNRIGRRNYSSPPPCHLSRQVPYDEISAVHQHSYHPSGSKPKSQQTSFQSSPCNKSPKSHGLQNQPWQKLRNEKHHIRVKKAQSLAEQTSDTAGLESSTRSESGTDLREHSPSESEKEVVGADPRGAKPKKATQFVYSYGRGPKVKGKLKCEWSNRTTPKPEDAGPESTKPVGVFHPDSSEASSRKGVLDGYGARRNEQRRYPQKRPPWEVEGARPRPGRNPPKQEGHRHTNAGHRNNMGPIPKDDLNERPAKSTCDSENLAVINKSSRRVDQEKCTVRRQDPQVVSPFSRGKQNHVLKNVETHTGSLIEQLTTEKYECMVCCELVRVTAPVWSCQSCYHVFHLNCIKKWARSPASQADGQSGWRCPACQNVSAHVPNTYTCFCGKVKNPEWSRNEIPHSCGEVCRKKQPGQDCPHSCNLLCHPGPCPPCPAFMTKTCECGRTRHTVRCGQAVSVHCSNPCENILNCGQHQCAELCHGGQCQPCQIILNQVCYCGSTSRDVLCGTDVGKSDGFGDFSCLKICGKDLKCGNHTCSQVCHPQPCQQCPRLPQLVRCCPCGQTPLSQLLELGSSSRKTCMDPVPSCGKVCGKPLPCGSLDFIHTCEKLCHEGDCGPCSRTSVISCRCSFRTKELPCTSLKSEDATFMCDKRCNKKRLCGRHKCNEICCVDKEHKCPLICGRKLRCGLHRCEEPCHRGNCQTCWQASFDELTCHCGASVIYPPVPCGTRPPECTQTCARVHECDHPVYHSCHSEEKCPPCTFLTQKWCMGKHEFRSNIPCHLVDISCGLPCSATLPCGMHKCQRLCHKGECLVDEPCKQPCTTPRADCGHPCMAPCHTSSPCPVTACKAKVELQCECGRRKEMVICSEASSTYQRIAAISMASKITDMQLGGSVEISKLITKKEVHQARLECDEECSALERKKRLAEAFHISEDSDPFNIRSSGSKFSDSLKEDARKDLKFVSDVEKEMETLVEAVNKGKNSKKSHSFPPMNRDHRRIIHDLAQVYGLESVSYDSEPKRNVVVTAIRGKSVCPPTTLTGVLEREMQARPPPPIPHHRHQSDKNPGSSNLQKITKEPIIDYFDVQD

Compound in this assay: Cc1nc(Nc2n[nH]c3c2CN(C(=O)N[C@H](CN(C)C)c2ccccc2)C3(C)C)c2sccc2n1
Kind of assay: log2 fold change, soluble protein after heating vs DMSO (PISA); higher = thermal stabilisation; K562 cells, 10 uM, 30 min; active = over 0.2 and 3.5 SD of the protein, either way, in both replicates (recomputed). The method, boiled down:
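For each measurement, 10 μM compound was applied for 30 min to K562 cells at 2×10^6 cells/mL. Aliquots were heated for 3 min across 48°C-58°C, pooled, and extracted in PBS with 0.5% NP-40 at 4°C; the supernatant after 21,000xg for 90 min was soluble protein. This was quantified by TMTpro 16plex LC-MS/MS with channel sums equalised, and thermal stability was reported relative to control samples from duplicates, on a log2 fold-change scale.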
As to NECTIN2 (UniProt Q92692), the log2 fold change is 0.022.
As for NCAPH (UniProt Q15003), the log2 fold change was -0.049.
The same measure for OSBPL8 (UniProt Q9BZF1): -0.086; for MPHOSPH10 (UniProt O00566): -0.028.
For the target MTHFD1, A0A384N5Y3, the log2 fold change was -0.099.
Take OXA1L (UniProt Q15070): the log2 fold change was -0.019.
NPC1 (UniProt O15118): the log2 fold change was -0.017.
The same measure for MYO19 (UniProt Q96H55): -0.045; for NCKAP1 isoform 2 (UniProt Q9Y2A7): -0.045.
Take NSMCE4A (UniProt Q9NXX6): the log2 fold change is -0.254.
For MSTO1 (UniProt Q9BUK6), the log2 fold change is 0.033.
On to MUL1 (UniProt Q969V5), for which the log2 fold change was 0.044.
To MKNK1 (UniProt Q9BUB5) belongs 0.059.
In the case of NDUFS4 (UniProt O43181), the log2 fold change is 0.015.
To NUCKS1 (UniProt Q9H1E3) belongs -0.13; to MSH3 (UniProt P20585), -0.014; to NMU (UniProt P48645), -0.022.
Regarding OSTC (UniProt Q9NRP0), the log2 fold change was -0.013.
The same measure for NDUFB8 (UniProt O95169): 0.027.
With NFX1 (UniProt Q12986), the log2 fold change is 0.075.
ORC5 (UniProt O43913): the log2 fold change was -0.001.
Turning to NUDT16 (UniProt Q96DE0), the log2 fold change is 0.015.
To MRPL50 (UniProt Q8N5N7) belongs 0.114; to NOSIP (UniProt Q9Y314), -0.277; to NSMCE2 (UniProt Q96MF7), -0.202.
To NA, A0A096LPI6 belongs -0.007.
As for MRPS35 (UniProt P82673), the log2 fold change was 0.088.
As for NA, A0A2R8Y3M9, the log2 fold change was -0.091.
The same measure for MND1 (UniProt Q9BWT6): 0.003; for NOL11 (UniProt Q9H8H0): 0.017.
The same measure for NCAPG (UniProt Q9BPX3): -0.07; for OTUD4 (UniProt Q01804): -0.039; for MTFR1L (UniProt Q9H019): -0.32.
For NFYC (UniProt Q13952), the log2 fold change was -0.021.
Consider MXRA7 (UniProt P84157), for which the log2 fold change is -0.057.
Take MRPS27 isoform 2 (UniProt Q92552): the log2 fold change is 0.021.
NCL (UniProt P19338): the log2 fold change is 0.026.
In the case of NPEPPS (UniProt P55786), the log2 fold change was 0.121.
